Consider 16 molecules from PubChem BioAssay.

Activity calls are given as the source filed them. No rule for the calls is given here.

The subject of the experiment is Aerobactin synthetase IucA (Klebsiella pneumoniae, hypervirulent). Put plainly: biochemical IucA inhibition screen of LOPAC library by absorbance (AID 1346212).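 Also: 100% = no compound wells and 0% = no enzyme wells.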 To be noted: IucA enzyme assay, absorbance (OD) readout; hits give low values;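 tested at 8 µM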.
For the molecule `O=C(c1ccc2c(c1)OCCO2)N1CCCCC1`, the remaining activity is 87.4% (inactive). For `O=C(OCCN1CCOCC1)C1(c2ccccc2)CCCCC1`, the remaining activity is 123% (inactive). For `C=C/C(C)=C/[C@@]1(C)SC(=O)C(C)=C1O` the value was 123% (inactive); for `c1ccc(C(NCCNC(c2ccccc2)c2ccccc2)c2ccccc2)cc1`, 117% (inactive); for `C[C@H](Cc1ccc(O)c(O)c1)[C@@H](C)Cc1ccc(O)c(O)c1`, 117% (inactive). With `O=c1[nH]c2cc(C(F)(F)F)ccc2n1-c1cc(C(F)(F)F)ccc1O`, the remaining activity was 112% (inactive). `Cc1nc2sccn2c(=O)c1CCN1CCC(=C(c2ccc(F)cc2)c2ccc(F)cc2)CC1`: the remaining activity was 99.1% (inactive). Regarding `Cc1ccccc1/C=C/C1=NCCN1`, the remaining activity was 120% (inactive). Next, `CN=C(NC#N)Nc1ccc(C2=NNC(=O)CC2C)cc1` (stereo unspecified): 104% (inactive); `C[N+](C)(C)CCCCCCCCCC[N+](C)(C)C`: 91.8% (inactive). Next, `CC(=O)[C@H]1CC[C@H]2[C@@H]3CCC4=CC(=O)CC[C@]4(C)[C@H]3CC[C@]12C`: 123% (inactive); `NC(=O)c1cn(Cc2c(F)cccc2F)nn1`: 117% (inactive). For the molecule `CCC(C)N(C)C(=O)c1cc2ccccc2c(-c2ccccc2Cl)n1` (stereo unspecified), the remaining activity was 116% (inactive).

`C[C@]12C=CC(=O)C=C1CC[C@@H]1C2=CC[C@]2(C)[C@@H](C(=O)CN3CCN(c4cc(N5CCCC5)nc(N5CCCC5)n4)CC3)CC[C@@H]12`: the remaining activity is 102% (inactive). Next, `CCCCCC[C@@H]([C@@H](C)O)n1cnc2c(N)ncnc21`: 99.4% (inactive); `O=c1onc2cnc3ccccc3n12`: 112% (inactive).
